Mtb hypoxia inh = Mtb hypoxia fluorescent reporter inhibition; M. tuberculosis hypoxia-regulated fluorescent reporter, fluorescence; fluorescence inhibition, % (no concentration beside the values); actives 0.1% (n = 300,000); in the data active = fluorescence inhibition mostly above about 23%, no sharp cut-off; inactive = mostly below about 17%
GDH-TPI counter = GDH-TPI coupled enzyme inhibition counter-screen; inhibition, % at 4.8 µM; AID 588335; actives 1.2% (n = 360,000); GDH-TPI coupled enzyme counterscreen, NADH absorbance; in the data active = inhibition above about 30%;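 also: 0% = DMSO wells and 100% = wells lacking the enzyme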
FadD28 binding = inhibitors of Mycobacterium tuberculosis FadD28 bisubstrate binding; actives 0.22% (n = 360,000); inhibition, % at 12.5 µM; AID 588549; FadD28 bisubstrate probe binding, fluorescence polarization; in the data active = inhibition above about 8.5%, passing the limit was not always enough
FBA Mtb inh = inhibits M. tuberculosis FBA enzyme; P9WQA3; purified M. tuberculosis FBA, fluorescence read-out; inhibition, % at 1 µM; actives 2.3% (n = 360,000); in the data active = inhibition above about 27%;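 also: 0% = vehicle and 100% = reference inhibitor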
Target sequence (P9WQA3 whole entry, looked up): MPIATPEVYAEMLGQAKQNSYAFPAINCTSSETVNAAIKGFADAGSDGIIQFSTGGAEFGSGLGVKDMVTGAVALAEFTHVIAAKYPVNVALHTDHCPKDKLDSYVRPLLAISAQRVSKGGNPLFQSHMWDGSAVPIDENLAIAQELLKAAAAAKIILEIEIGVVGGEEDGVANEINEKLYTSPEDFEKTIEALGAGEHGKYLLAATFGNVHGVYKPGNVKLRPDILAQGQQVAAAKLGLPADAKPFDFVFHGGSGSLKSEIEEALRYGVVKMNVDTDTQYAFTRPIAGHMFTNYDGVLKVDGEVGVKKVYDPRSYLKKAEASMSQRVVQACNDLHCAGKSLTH
BioA inh = blocks M. tuberculosis BioA enzyme activity. purified M. tuberculosis BioA enzyme, plate reader. inhibition, % at 9.99 µM. actives 0.096% (n = 360,000); in the data active = inhibition above about 40%
* hit, by the source's call; . = no result shown; + = active, no number. Shown are actives, neighbours in structure and some others; about 2.9% of the full set was active somewhere.

SMILES | Mtb hypoxia inh | GDH-TPI counter | FadD28 binding | FBA Mtb inh | BioA inh
CCOC(=O)C(C#N)=NNc1ccc(S(=O)(=O)Nc2cc(OC)nc(OC)n2)cc1 | 3 | . | . | . | .
CC(=O)Nc1ccc2nc(-c3cccs3)[nH]c2c1 | 5 | 44* | 2 | + | 9
COc1ccc(S(=O)(=O)NN=C(C)c2ccncc2)cc1OC | 9 | . | . | . | .
O=C(c1nc2nc(-c3ccccc3)cc(C(F)(F)F)n2n1)N1CCCCC1 | 2 | -6 | 1 | 8 | .
COc1ccc(Nc2oc(-c3ccc(F)cc3)nc2C#N)cc1 | 5 | 6 | 0 | 2 | -1
O=[N+]([O-])c1cc(-c2ccc(C=Nn3cnnc3)o2)cc([N+](=O)[O-])c1 | 43* | . | . | . | .
O=C(c1cc(N2CCOCC2)c(F)cc1[N+](=O)[O-])N1CCOCC1 | -1 | 15 | 0 | 51* | -2
N=c1c(C(=O)NC2CCCC2)cc2c(=O)n3ccccc3nc2n1CC1CCCO1 (stereo not given) | 2 | 10 | -2 | + | .
COc1ccc(CC(=O)N/N=C/c2ccc(-c3ccc(F)cc3)o2)cc1OC | . | 45* | -1 | 0 | -3
C[C@H]1CCCCO[C@@H](CN(C)Cc2ccc(C(=O)O)cc2)[C@@H](C)CN([C@@H](C)CO)C(=O)c2cc(NC(=O)Nc3ccccc3)ccc2O1 | . | . | . | . | 1
O=C(Nc1ccc2c(c1)OCCO2)N1CCN(c2ccccc2)CC1 | 15 | -2 | 2 | 3 | 16
COc1ccc(C(=O)Nc2cnc3ccccn3c2=O)cc1 | -4 | 49* | -1 | -1 | .
Cc1cc2c(C)cc(=O)oc2c2c1NCCC2 | 3 | 2 | 2 | + | -1
CN(C(=O)CSc1ncnc2sc3c(c12)CCC3)C1CCS(=O)(=O)C1 (stereo not given) | 32* | 13 | -3 | -1 | 1
CCCCc1cc(=O)oc2cc(OS(C)(=O)=O)ccc12 | -2 | 5 | -1 | 17 | 2
CC(C)Nc1oc(-c2cccc3ccccc23)nc1C#N | 12 | 22 | 4 | + | -1
C[C@@H]1CCCCO[C@H](CN(C)Cc2ccncc2)[C@@H](C)CN([C@@H](C)CO)C(=O)c2cc(N(C)C)ccc2O1 | . | . | . | . | -4
CO[C@H]1CN(C)C(=O)c2cc(NS(C)(=O)=O)ccc2OC[C@H](C)N(CC2CCOCC2)C[C@H]1C | . | . | . | . | -3
CCCCN1C(=O)/C(=C/C=C2\SCCN2C)SC1=S | 25 | -2 | 2 | -16 | .
Cn1c2ccccc2c2cc(/C=N/NC(=O)c3ccccc3F)ccc21 | . | 47* | -1 | 12 | -1
CCC1(C)Cc2ccccc2-c2nc3n(c(=O)c21)CCCCC3 (stereo not given) | 5 | -3 | -4 | -1 | 0
COc1cc(/C=C/c2ccc3cccc(O)c3n2)cc(OC)c1OC | -4 | 21 | 13* | -1 | 0
Cc1ccccc1OCCCn1cc(C(=O)C(=O)N2CCOCC2)c2ccccc21 | -6 | 11 | 1 | 152* | .
CC(=O)OCC(=O)Nc1ccc(N=Nc2ccccc2)cc1 | 1 | 37* | -3 | -9 | .
O=C(NCc1ccc(F)cc1)Nc1cccc([N+](=O)[O-])c1 | -7 | 10 | -4 | -3 | .
SMILES | Mtb hypoxia inh | GDH-TPI counter | FadD28 binding | FBA Mtb inh | BioA inh
Cn1cnnc1SCc1ccc(C(=O)NN=C(CCC(=O)O)c2ccc(C(C)(C)C)cc2)cc1 | -16 | . | . | . | .
NS(=O)(=O)c1ccc(NC(=O)/C=C/c2ccc3c(c2)OCO3)cc1 | 10 | 36* | -7 | 22 | .
O=C(/C=C/NCc1cccnc1)c1ccc(Br)cc1 | -11 | 54* | -2 | -3 | .
Cc1ccc(OCC(=O)N/N=C/C=C/c2ccco2)c(Br)c1 | . | 34* | 1 | 2 | -1
O=[N+]([O-])c1ccc(N2N=C(c3ccccc3)CC2c2ccccc2O)cc1 (stereo not given) | . | 4 | 0 | -12 | .
C#CCN1C=CC(=O)[C@@H](OC(=O)Nc2ccc(Br)cc2)[C@H]1c1ccccc1Br | . | 19 | -17 | 1 | 0
CCCCC(=O)Nc1ccc2oc(-c3cccnc3)nc2c1 | . | -1 | -4 | 141* | 4
Nc1cc(C(=O)O)c(N)c2c1C(=O)c1ccccc1C2=O | 17 | 9 | 8.3* | -3 | .
Brc1ccc(OCc2nnc3n2CCC3)cc1 | 36* | 6 | -1 | 2 | .
Cc1ccc(C)c(NC(=O)CN(C)C(=O)c2ccc(S(=O)(=O)N3CCCCCC3)cc2)c1 | 31* | -1 | -1 | 0 | 1
CN(C)CC(=O)N1CCCCN2[C@H](C1)[C@H](c1ccc(-c3ccccc3)cc1)[C@@H]2CO | . | . | . | . | -2
O=[N+]([O-])c1cc(C(F)(F)F)ccc1NCCc1c[nH]c2ccc(O)cc12 | 9 | 9 | 12* | -7 | -1
CC(=NNC(=O)c1ccccc1)c1ccccc1F | 11 | . | . | . | .
O=[N+]([O-])c1cc([N+](=O)[O-])c(N2CCOCC2)cc1NCc1ccccc1 | 5 | 31* | -2 | -4 | 2
Cc1ccc(CNc2cnccn2)cc1 | 8 | 6 | -4 | 74* | 0
COc1ccc(NC(=O)Nc2cccc3c2O[C@@H](CN(C)C(=O)Nc2ccc(C(F)(F)F)cc2)[C@@H](C)CN([C@@H](C)CO)C3=O)cc1 | . | . | . | . | -5
O=C(NN=Cc1ccc(CNS(=O)(=O)c2ccc(Cl)cc2)o1)C(=O)Nc1ccc(Oc2ccccc2)cc1 | 9 | . | . | . | .
Nc1nc2ccc(O)cc2s1 | . | 2 | 1 | 5 | .
COc1ccc2c(COC(=O)c3cccc(S(=O)(=O)NCC(C)C)c3)cc(=O)oc2c1 | 14 | 0 | -5 | 42* | -1
COc1ccc(OC)c(CN2CCN(Cc3cc(=O)oc4cc(O)ccc34)CC2)c1 | -2 | 11 | -1 | 115* | 2
CCOP(=O)(c1ccccc1)c1nc(-c2ccccc2C)oc1NCc1ccccc1 (stereo not given) | 14 | 5 | -1 | -3 | .
COc1ccc(NC(=O)Cn2c(=O)oc3cc(S(=O)(=O)N4CCCC4)ccc32)c(OC)c1 | 8 | -4 | 0 | 0 | 1
COc1ccc(/C=C/C(=O)Nc2cccc(S(=O)(=O)NC3=NCCCCC3)c2)cc1 | 2 | 51* | 0 | 6 | 0
COc1ccccc1-c1ccc2c(c1)[C@H]1[C@H](CCN1S(=O)(=O)c1cn(C)cn1)[C@@H](CO)N2 | . | . | . | . | 0
COc1cc(/C=C(\C#N)c2nc3ccc(C)cc3[nH]2)c([N+](=O)[O-])cc1OC | . | 33* | 4 | 3 | -1
O=C(NCCCN1CCOCC1)c1cc(-c2cccc(Br)c2)nc2ccccc12 | 7 | 18 | 0 | 0 | 2
COc1ccc(C(C(=O)NCC2CCCO2)N(C(=O)c2snc(C(N)=O)c2N)c2ccccc2)cc1OC (stereo not given) | 3 | 27 | . | 13 | 0
CSc1ccc(/C=N/NC(=O)c2ccccc2Cl)cc1 | . | 72* | -1 | 8 | .
NS(=O)(=O)c1ccc(N2N=C(c3ccc(Br)cc3)CC2c2ccc(F)cc2)cc1 (stereo not given) | -1 | 28 | 2 | + | -2
c1ccc(C2=NN(c3ccccc3)C(c3ccco3)C2)cc1 (stereo not given) | -9 | 8 | -1 | 126* | -1

Assay outcomes: PubChem, several laboratories
